Our source for the outcome and AC50 values is PubChem BioAssay (EPA / NIEHS).

Records with an inconclusive call do not appear. Active and inactive are the calls of the source. How the source made its calls, unless noted: active means hit-call score of the fitted dose curve at least 0.9, where 1 is the maximum; inactive means score below 0.9.

The nature of test [1]: ATG_PBREM_CIS: Attagene CIS-FACTORIAL HepG2 Assay for human Phenobarbital-responsive Enhancer Module (PBREM) (AID 2282955). The following applies: HepG2 PBREM cis-reporter, Attagene multiplexed transcription; actives raise or lower the signal. In short, it runs like this: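 HepG2 cells transiently transfected with multiple cis-regulated reporter units measure endogenous transcription factor activity; 24 h compound exposure. Reporter mRNA quantified by RT-PCR, fluorescent labelling, HpaI digestion and capillary electrophoresis; bidirectional fit versus DMSO.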

Test [2] concerns the target Paired box protein Pax-6 (Homo sapiens) (UniProt P26367). Description: ATG_Pax6_CIS: Attagene CIS-FACTORIAL HepG2 Assay for human Paired Box 6 (PAX6) (AID 2282956). Conditions: HepG2 CIS-FACTORIAL PAX6 reporter transcription, RNA readout; actives raise or lower the signal. The gist of the method:
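Read-out is reporter transcript level, measured by RT-PCR with fluorescent primer extension and capillary electrophoresis after 24 h dosing of transfected HepG2 cells. Activity in either direction fitted relative to DMSO control.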

Test [3] in a line: ATG_PXRE_CIS: Attagene CIS-FACTORIAL HepG2 Assay for human Pregnane X Receptor Element (PXRE) (AID 2282957). Conditions: HepG2 Attagene CIS-FACTORIAL PXRE reporter, mRNA; actives raise or lower the signal. The gist of the method: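 Bidirectional activity, baselined to DMSO, derived from reporter mRNA fluorescence (RT-PCR plus capillary electrophoresis) in HepG2 cells bearing cis-promoter reporter units, 24 h exposure.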

Test [4] in a line: ATG_Sox_CIS: Attagene CIS-FACTORIAL HepG2 Assay for human SRY-box transcription factor (SOX) (AID 2282960). Conditions: HepG2 Attagene cis-factorial SOX reporter, mRNA; actives raise or lower the signal. In short, it runs like this: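 HepG2 cells transiently transfected with multiple cis-regulated reporter units, then dosed for 24 h. Reporter mRNA quantified by RT-PCR, fluorescent labelling, HpaI digestion and capillary electrophoresis; bidirectional fit versus DMSO.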

In test [5] the target is Transcription factor Sp1 (Homo sapiens) (UniProt P08047). As to the kind of experiment: ATG_Sp1_CIS: Attagene CIS-FACTORIAL HepG2 Assay for human Specificity Protein 1 (Sp1) (AID 2282961). Conditions: HepG2 Sp1 cis-reporter transcription, actives raise or lower the signal. The gist of the method: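 HepG2 cells transiently transfected with multiplexed cis-regulated reporter constructs, chemical exposure 24 h. Reporter mRNA quantified by RT-PCR with capillary electrophoresis; bidirectional fit relative to DMSO.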
Transcription factor Sp1 (Homo sapiens), sequence (P08047 whole entry, looked up): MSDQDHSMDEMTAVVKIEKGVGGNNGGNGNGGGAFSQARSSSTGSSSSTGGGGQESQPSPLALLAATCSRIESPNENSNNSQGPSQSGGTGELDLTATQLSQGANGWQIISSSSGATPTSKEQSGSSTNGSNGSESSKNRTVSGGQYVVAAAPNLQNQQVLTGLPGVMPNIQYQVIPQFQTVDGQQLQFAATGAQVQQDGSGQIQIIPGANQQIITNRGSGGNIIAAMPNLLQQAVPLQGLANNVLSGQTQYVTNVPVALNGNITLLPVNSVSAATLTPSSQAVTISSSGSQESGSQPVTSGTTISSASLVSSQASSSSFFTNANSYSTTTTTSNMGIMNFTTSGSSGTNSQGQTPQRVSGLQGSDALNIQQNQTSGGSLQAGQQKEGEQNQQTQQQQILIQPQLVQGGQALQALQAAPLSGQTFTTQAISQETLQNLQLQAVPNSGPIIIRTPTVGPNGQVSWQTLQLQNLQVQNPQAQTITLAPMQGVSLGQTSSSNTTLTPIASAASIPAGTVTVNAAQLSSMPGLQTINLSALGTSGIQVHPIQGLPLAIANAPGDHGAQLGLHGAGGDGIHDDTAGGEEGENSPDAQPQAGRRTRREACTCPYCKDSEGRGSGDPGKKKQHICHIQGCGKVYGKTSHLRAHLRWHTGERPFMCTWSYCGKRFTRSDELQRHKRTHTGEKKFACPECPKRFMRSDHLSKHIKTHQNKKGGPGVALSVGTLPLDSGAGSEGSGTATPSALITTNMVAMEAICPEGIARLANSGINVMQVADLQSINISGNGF

A short description of test [6]: ATG_SREBP_CIS: Attagene CIS-FACTORIAL HepG2 Assay for human Sterol Regulatory Element Binding (SREBP) (AID 2282962). The following applies: HepG2 Attagene cis-factorial SREBP reporter, mRNA; actives raise or lower the signal. In short, it runs like this:
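Endogenous SREBP activity read as cis-element-driven reporter transcript in transiently transfected HepG2, 24 h post-dosing; quantified via RT-PCR plus capillary electrophoresis of fluorescent fragments. Gain or loss of signal fitted relative to DMSO baseline.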

Test [7] concerns the target Signal transducer and activator of transcription 3 (Homo sapiens) (UniProt P40763). As to the kind of experiment: ATG_STAT3_CIS: Attagene CIS-FACTORIAL HepG2 Assay for human Signal Transducer and Activator of Transcription 3 (STAT3) (AID 2282963). The following applies: HepG2, Attagene cis-factorial STAT3 reporter transcription; actives raise or lower the signal. In short, it runs like this:
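Cis-factorial format: endogenous transcription factors in HepG2 drive transfected reporter units. After 24 h treatment, reporter RNA was reverse-transcribed, amplified, FAM-labelled and HpaI-digested before CE analysis; activity scored in both directions against DMSO.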

The nature of test [8]: ATG_TA_CIS: Attagene CIS-FACTORIAL HepG2 Assay for human TA Basal Promoter (AID 2282964). The following applies: HepG2 Attagene CIS-factorial TA basal promoter reporter; actives raise or lower the signal. In short, it runs like this:
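HepG2 cells transiently transfected with multiple reporter units under cis promoter elements, reporting endogenous transcription factor activity; this endpoint tracks the TA basal promoter as background control. Reporter mRNA after 24 h dosing measured by RT-PCR/capillary electrophoresis; bidirectional fits versus DMSO.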

Test [9] can be described thus: ATG_TCF_b_cat_CIS: Attagene CIS-FACTORIAL HepG2 Assay for human T-Cell-Factor with beta-catenin (TCF/b-cat) (AID 2282965). Conditions: HepG2 TCF/beta-catenin cis-reporter transcription, actives raise or lower the signal. The gist of the method: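 Endogenous TCF/LEF activity read as reporter transcript level via RT-PCR and capillary electrophoresis fluorescence in transfected HepG2, 24 h exposure; gain or loss of signal fitted against DMSO controls.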

Test [10] can be described thus: ATG_TAL_CIS: Attagene CIS-FACTORIAL HepG2 Assay for human TAL Basal Promoter (AID 2282966).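 Further: background control endpoint measuring basal TAL promoter reporter mRNA not a specific factor.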 The following applies: HepG2 Attagene cis-factorial TAL promoter reporter; actives raise or lower the signal. The gist of the method: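 Human hepatoma HepG2 cells, transfected with promoter-regulated reporter units, were treated 24 h. Reporter transcript levels, measured through RT-PCR and capillary electrophoresis, were fitted for gain or loss relative to DMSO.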

Test [11] is described as follows: ATG_TGFb_CIS: Attagene CIS-FACTORIAL HepG2 Assay for human Transforming Growth Factor (TGF) (AID 2282967). Conditions: HepG2 Attagene CIS TGFb reporter, mRNA transcription; actives raise or lower the signal. The gist of the method:
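HepG2 cells transiently transfected with cis-promoter-driven multiple reporter units measure endogenous TF activity; reporter mRNA quantified at 24 h by RT-PCR, FAM labeling, HpaI digestion and capillary electrophoresis. Bidirectional fit vs DMSO.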

Test [12] is described as follows: ATG_VDRE_CIS: Attagene CIS-FACTORIAL HepG2 Assay for human Vitamin D Receptor Element (VDRE) (AID 2282968). Conditions: HepG2 VDRE cis-reporter transcription, actives raise or lower the signal. In short, it runs like this: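 Measures endogenous factor activity through cis-element-driven reporter transcripts in transiently transfected HepG2. Cells are treated 24 h; reporter mRNA is quantified by RT-PCR and capillary electrophoresis; fitting is bidirectional.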

Test [13] has as its target Estrogen receptor (Homo sapiens) (UniProt P03372). As to the kind of experiment: ATG_ERa_TRANS: Attagene TRANS-FACTORIAL HepG2 Assay for human Estrogen Receptor alpha (ERa) (AID 2282970; active means hit-call score of the fitted dose curve at least 0.9, where 1 is the maximum). The following applies: HepG2 Attagene TRANS ERa GAL4 reporter, mRNA. The gist of the method:
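Signal derives from fluorescence of labelled reporter PCR fragments separated by capillary electrophoresis. HepG2 cells transiently carrying multiple GAL4-UAS reporter units were treated 24 hours, and induction above DMSO baseline was fitted as activity.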

A short description of test [14]: ATG_GAL4_TRANS: Attagene TRANS-FACTORIAL HepG2 Assay for GAL4 (Internal Marker) (AID 2282976; active means hit-call score of the fitted dose curve at least 0.9, where 1 is the maximum). The following applies: HepG2 Attagene TRANS GAL4 internal marker reporter. In short, it runs like this:
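Liver HepG2 line bearing multiplexed GAL4-UAS reporter constructs; 24 h chemical treatment. Transcripts were quantified as fluorescent fragments on capillary electrophoresis after RT-PCR and HpaI cut, with activity fitted upward from DMSO.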

The nature of test [15]: ATG_PPRE_CIS: Attagene CIS-FACTORIAL HepG2 Assay for human Peroxisome Proliferator-activated Response Element (PPRE) (AID 2282958). The following applies: HepG2 PPRE cis-element reporter, Attagene transcription factor profiling; actives raise or lower the signal. The gist of the method:
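HepG2 cells are transiently transfected with multiplexed cis-promoter reporter units to report endogenous PPAR activity. After 24 h dosing, reporter mRNA is read by RT-PCR and capillary electrophoresis. Fitting is bidirectional against DMSO.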

The nature of test [16]: ATG_RORE_CIS: Attagene CIS-FACTORIAL HepG2 Assay for human RAR-related Orphan Receptor Element (RORE) (AID 2282959). Conditions: HepG2 Attagene cis-factorial RORE reporter, mRNA; actives raise or lower the signal. The gist of the method: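 HepG2 cells carrying transiently transfected cis-regulated reporter units; RORE-driven reporter mRNA quantified 24 h post-dosing by RT-PCR, 6-FAM primer extension, HpaI digestion and capillary electrophoresis. Bidirectional fit versus DMSO.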

The target in test [17] is Steroid hormone receptor ERR1 (Homo sapiens) (UniProt P11474). Description: ATG_ERRa_TRANS: Attagene TRANS-FACTORIAL HepG2 Assay for human Estrogen-Related Receptor alpha (ERRa) (AID 2282971; active means hit-call score of the fitted dose curve at least 0.9, where 1 is the maximum). Conditions: HepG2 Attagene TRANS reporter, ERRa transactivation. In short, it runs like this:
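Signal gain relative to DMSO for an ERRa-Gal4 chimeric receptor, read as reporter mRNA by RT-PCR/capillary electrophoresis. Human HepG2 liver cells, transient multiplex reporter transfection, 24 h chemical exposure.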

The target of test [18] is Nuclear receptor subfamily 1 group I member 3 (Homo sapiens) (UniProt Q14994). As to the kind of experiment: ATG_CAR_TRANS: Attagene TRANS-FACTORIAL HepG2 Assay for human Constitutive Androstane Receptor (CAR) (AID 2282969; active means hit-call score of the fitted dose curve at least 0.9, where 1 is the maximum;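 further: activators raise reporter mRNA above DMSO so AC50 marks induction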). The following applies: HepG2 Attagene TRANS-FACTORIAL CAR reporter. In short, it runs like this:
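Signal is reporter mRNA induction relative to DMSO, measured 24 h after dosing by RT-PCR with fluorescent primer extension and capillary electrophoresis. Human HepG2 liver cells carried transiently transfected chimeric NR-Gal4/GAL4-UAS reporter constructs.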

Test [19] concerns the target X-box-binding protein 1 (Homo sapiens) (UniProt P17861). Description: ATG_Xbp1_CIS: Attagene CIS-FACTORIAL HepG2 Assay for human X-box Binding Protein 1 (XBP1) (AID 2282972). Conditions: HepG2 XBP1 cis-element reporter, Attagene multiplex; actives raise or lower the signal. In short, it runs like this: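 Reporter transcripts were quantified by RT-PCR with fluorescent primer extension and capillary electrophoresis after 24 h chemical exposure. Cells: transiently transfected HepG2 carrying cis-regulated reporter constructs; data fitted bidirectionally relative to DMSO.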

Nuclear receptor subfamily 1 group I member 3 (Homo sapiens), sequence (Q14994 whole entry, looked up, the tested form may be a part): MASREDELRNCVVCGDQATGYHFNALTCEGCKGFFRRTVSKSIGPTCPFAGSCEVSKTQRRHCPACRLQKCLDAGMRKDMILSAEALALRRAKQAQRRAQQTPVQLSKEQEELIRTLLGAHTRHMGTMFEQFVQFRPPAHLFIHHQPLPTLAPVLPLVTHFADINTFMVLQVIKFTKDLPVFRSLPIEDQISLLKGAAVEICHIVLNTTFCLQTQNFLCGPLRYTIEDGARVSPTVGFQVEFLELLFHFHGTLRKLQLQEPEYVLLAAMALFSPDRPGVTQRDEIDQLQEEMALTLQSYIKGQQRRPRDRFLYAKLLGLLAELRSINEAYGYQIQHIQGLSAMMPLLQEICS
X-box-binding protein 1 (Homo sapiens), sequence (P17861 whole entry, looked up): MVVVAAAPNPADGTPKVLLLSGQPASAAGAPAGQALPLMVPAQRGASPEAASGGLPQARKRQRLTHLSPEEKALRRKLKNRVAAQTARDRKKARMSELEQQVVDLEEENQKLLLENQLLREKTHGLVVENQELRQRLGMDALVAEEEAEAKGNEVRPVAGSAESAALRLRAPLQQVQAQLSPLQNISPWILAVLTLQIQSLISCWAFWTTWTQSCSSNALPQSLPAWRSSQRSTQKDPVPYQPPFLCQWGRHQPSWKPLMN
Paired box protein Pax-6 (Homo sapiens), sequence (P26367 whole entry, looked up): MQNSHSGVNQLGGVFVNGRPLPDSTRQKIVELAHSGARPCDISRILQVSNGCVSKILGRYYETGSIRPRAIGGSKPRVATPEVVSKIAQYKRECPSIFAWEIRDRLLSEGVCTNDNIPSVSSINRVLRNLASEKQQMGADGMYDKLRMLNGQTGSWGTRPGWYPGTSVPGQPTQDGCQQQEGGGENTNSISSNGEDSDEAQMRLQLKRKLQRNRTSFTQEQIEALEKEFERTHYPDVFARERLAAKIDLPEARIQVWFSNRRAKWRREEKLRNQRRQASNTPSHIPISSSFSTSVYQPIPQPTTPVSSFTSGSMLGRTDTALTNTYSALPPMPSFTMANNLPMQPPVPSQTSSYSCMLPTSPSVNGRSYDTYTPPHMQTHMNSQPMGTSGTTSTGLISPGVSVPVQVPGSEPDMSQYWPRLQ
Estrogen receptor (Homo sapiens), sequence (P03372 whole entry, looked up, the tested form may be a part): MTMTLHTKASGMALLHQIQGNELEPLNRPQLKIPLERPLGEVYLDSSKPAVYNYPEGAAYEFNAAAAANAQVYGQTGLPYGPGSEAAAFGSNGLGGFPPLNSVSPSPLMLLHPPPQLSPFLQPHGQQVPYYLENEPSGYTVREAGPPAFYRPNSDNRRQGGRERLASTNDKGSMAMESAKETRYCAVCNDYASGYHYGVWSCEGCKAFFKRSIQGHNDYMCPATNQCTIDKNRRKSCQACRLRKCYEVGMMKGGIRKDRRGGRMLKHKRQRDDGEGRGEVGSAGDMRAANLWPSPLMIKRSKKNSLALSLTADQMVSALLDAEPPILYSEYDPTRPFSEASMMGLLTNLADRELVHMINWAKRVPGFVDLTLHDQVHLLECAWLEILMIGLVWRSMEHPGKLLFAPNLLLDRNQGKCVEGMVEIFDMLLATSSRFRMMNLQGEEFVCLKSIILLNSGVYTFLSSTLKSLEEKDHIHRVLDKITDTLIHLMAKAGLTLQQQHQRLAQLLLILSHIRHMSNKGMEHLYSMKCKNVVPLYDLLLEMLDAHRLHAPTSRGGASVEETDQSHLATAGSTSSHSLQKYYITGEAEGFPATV
Signal transducer and activator of transcription 3 (Homo sapiens), sequence (P40763 whole entry, looked up): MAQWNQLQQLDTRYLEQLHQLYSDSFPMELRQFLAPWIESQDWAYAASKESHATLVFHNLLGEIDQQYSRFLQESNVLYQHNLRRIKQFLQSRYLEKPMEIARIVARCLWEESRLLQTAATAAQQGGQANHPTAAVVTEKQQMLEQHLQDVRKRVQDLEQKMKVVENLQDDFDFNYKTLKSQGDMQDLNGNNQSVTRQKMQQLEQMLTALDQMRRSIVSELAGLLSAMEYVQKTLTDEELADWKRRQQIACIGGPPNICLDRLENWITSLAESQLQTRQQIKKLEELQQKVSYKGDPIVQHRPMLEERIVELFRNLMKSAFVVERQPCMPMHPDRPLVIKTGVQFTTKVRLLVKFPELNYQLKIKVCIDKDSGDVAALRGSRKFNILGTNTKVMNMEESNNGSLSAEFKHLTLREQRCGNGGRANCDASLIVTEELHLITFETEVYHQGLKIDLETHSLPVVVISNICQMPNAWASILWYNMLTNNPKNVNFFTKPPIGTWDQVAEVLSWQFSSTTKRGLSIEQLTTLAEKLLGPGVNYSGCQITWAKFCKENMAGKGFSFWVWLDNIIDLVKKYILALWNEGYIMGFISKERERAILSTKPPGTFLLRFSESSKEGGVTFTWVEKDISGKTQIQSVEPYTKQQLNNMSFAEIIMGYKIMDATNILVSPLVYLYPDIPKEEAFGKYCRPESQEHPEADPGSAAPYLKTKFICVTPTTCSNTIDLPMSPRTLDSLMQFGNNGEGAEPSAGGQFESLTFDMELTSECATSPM
Steroid hormone receptor ERR1 (Homo sapiens), sequence (P11474 whole entry, looked up, the tested form may be a part): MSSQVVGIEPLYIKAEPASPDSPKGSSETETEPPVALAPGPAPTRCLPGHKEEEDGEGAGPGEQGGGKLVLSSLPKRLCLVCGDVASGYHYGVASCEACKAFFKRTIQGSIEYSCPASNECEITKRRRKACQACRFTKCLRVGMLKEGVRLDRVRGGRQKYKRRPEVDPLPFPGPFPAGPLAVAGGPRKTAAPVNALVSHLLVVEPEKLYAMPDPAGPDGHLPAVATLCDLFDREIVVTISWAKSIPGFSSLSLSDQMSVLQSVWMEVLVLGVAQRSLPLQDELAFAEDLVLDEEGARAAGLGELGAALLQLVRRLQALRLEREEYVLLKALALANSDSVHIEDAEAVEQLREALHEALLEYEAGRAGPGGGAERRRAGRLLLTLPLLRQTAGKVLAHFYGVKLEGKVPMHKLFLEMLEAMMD

With `O=C(O[C@@H]1Cc2c(O)cc(O)cc2O[C@@H]1c1cc(O)c(O)c(O)c1)c1cc(O)c(O)c(O)c1`, the result in test [1], in [2], in [3], in [4], in test [5] and in test [6] was inactive. The call in test [7], in [8], in test [10], in [11], in test [12] and in test [13] was inactive. Also, the call in [14] was inactive. Besides, in test [9], the AC50 was 36 µM (active).
For `CCOC(=O)c1ccc(C)cc1`, the result in test [1], in test [2], in test [15], in test [16], in test [4] and in test [5] was inactive. For the same molecule, the call in [6], in test [7], in [8], in test [9], in test [10] and in test [11] was inactive. Besides, the call in test [12], in test [13] and in test [17] was inactive.
Regarding `C=C(C)C1CC=C(C)CC1` (stereo unspecified), the outcome in test [1], in test [2], in [3], in test [4], in [6] and in test [7] was inactive. Also, the result in test [8], in test [9], in test [10], in [18], in test [13] and in [19] was inactive. The result in test [14] was inactive.
Take `CCCCOCC(C)O` (stereo unspecified): the outcome in test [1], in test [2], in test [3], in test [16], in [4] and in test [5] was inactive. Further, the result in [6], in [8], in test [9], in test [10], in test [11] and in test [12] was inactive. In addition, the outcome in test [18], in test [13] and in test [19] was inactive.
`CC(C)CCCCCOC(=O)CS`: the result in [1], in test [2], in test [16], in [4], in test [6] and in test [7] was inactive. The outcome in test [8], in [9], in [10], in test [11], in [18] and in test [19] was inactive. The result in test [14] was inactive. In addition, the AC50 in test [3] was 11.8 µM (active).
